The structures appear in SMILES notation. Hit rate of the full screen: of about 320,000 compounds, about 2,100 (0.66%) were called active. Another 53% or so got no clear call; they are omitted. Calls follow the shape of the dose curve; as a rule, active = well fitted inhibition curve with a large enough effect in the signal ratio, with a control signal flat (not every such curve was filed as active); inconclusive = small, poorly fitted or top-dose-only effect, or effect the other way, or a change in a side signal; inactive = flat fitted curve, though single readings scatter; the % refers to the signal ratio. The sample as a whole holds a higher share of actives than the screen did.
Potency is read from the fitted curve at half-maximal effect.

The nature of the experiment: qHTS Assay for Lipid Storage Modulators in Drosophila S3 Cells.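 As to cell number change: cells counted by Cell Tracker Red CMTPX staining in the red channel.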 As to lipid storage change, negative = inhibition: % is scaled to controls: 0 for no effect and ±100 for the full control effect. The conditions noted are these: BODIPY lipid droplet fluorescence, 18-24 h, cells fed with added oleic acid; cell number change: measured here: cell count max response; series mostly up to 46.1 µM; lipid storage change, negative = inhibition: at the top concentration. The method, boiled down:
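Drosophila S3 cells got compounds at several concentrations plus oleic acid (400 uM solution). Laser-scanning cytometry with 488 nm excitation read lipid droplets at 500-530 nm and cells at 575-640 nm. Percent activity was relative to 20 uM Triacsin C.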
A general note: In qHTS, concentration-response curves come from the screen itself.
With `COC(C#CCCN(C)C)(c1ccccc1)c1ccccc1`, the “lipid storage change, negative = inhibition” value is 14.8% (inactive) and the cell number change was -1.59%.

Turning to `COc1cc(C(=O)N2CCN(C3CCCCC3)CC2)cc(OC)c1OC`, the call was inactive and the cell number change is 26.9%.

Regarding `Cc1ccccc1/C=N/n1c(COc2ccccc2)n[nH]c1=S`, the “lipid storage change, negative = inhibition” value is 13.7% (inactive) and the cell number change was determined as 4.96%.

Take `CCC(CC)C(=O)NCCc1ccc(S(N)(=O)=O)cc1`: the “lipid storage change, negative = inhibition” value is 0.195% (inactive) and the cell number change came out at -8.96%.

As to `c1ccc(CNc2ncnc3sccc23)cc1`, the Potency is 16.4 µM (active) and the cell number change stood at -15.5%.

In the case of `O=S(=O)(c1ccccc1)N1N=C(c2ccc(Br)cc2)CC1c1ccco1` (configuration not stated), the Potency is 16.4 µM (active) and the cell number change was 13.4%.

Regarding `Cc1cccc(OCC(=O)NCc2cc(C)nc3ccccc23)c1`, the “lipid storage change, negative = inhibition” value is 5.62% (inactive) and the cell number change is -5.05%.

For `O=C(NCc1ccccc1)c1onc(CSc2nc3ccccc3[nH]2)c1C(=O)NCc1ccccc1`, the Potency was 14.6 µM (active) and the cell number change was -26.6%.

For `Cc1ccccc1NC(=O)CN1C(=O)N/C(=C\c2ccc(N3CCOCC3)c(F)c2)C1=O`, the “lipid storage change, negative = inhibition” value was 9.21% (inactive) and the cell number change stood at -7.47%.

As to `Cc1c(C)n(CCO)c2ncnc(Nc3ccc(F)cc3)c12`, the “lipid storage change, negative = inhibition” value is 1.25% (inactive) and the cell number change was determined as 17.8%.

As to `O=C(/C=C/c1cccc([N+](=O)[O-])c1)N1CCOCC1`, the compound was called inactive.

For the compound `COC(=O)c1cc(-c2ccccc2)c2c(=O)n(C)c(=O)n(C)c2n1`, the “lipid storage change, negative = inhibition” value is 8.5% (inactive) and the cell number change came out at 0.987%.

For the compound `COc1ccc(-c2csc(NC(=O)CN3C(=O)C4CCCCC4C3=O)n2)c(OC)c1` (configuration not stated), the “lipid storage change, negative = inhibition” value is -15.1% (inactive) and the cell number change is -28.9%.

As to `CCOc1cc(C2C(C(=O)c3ccc(C)o3)=C(O)C(=O)N2CCc2ccccc2)ccc1O` (configuration not stated), the “lipid storage change, negative = inhibition” value is 16.1% (inactive).

For `Cc1nnsc1C(=O)NC1CCCc2c1cnn2-c1ccccc1F` (configuration not stated), the Potency is 4.11 µM (active).

For `CCOC(=O)C1CCN(C(=O)CCNC(=O)Cn2ccc3ccccc3c2=O)CC1`, the “lipid storage change, negative = inhibition” value was 5.32% (inactive) and the cell number change is 0.532%.

In the case of `Cc1ccc(NC(=O)C(=O)NCCc2c[nH]c3ccccc23)cc1C`, the cell number change is 15% and the lipid storage change, negative = inhibition was 3.29% [at 9.22 µM] (inactive).

`C[C@H](NC(=O)C1CCN(S(=O)(=O)c2ccccc2)CC1)C(=O)NCc1ccc(F)cc1`: the “lipid storage change, negative = inhibition” value is 25.5% (inactive).

For `Cc1ccc(C)c(OCCC(=O)Nc2cccc(S(=O)(=O)N3CCCCC3)c2)c1`, the Potency was 7.31 µM (active) and the cell number change was -9.88%.

`Cc1ccc(CNC(=O)COc2cccc3c2OC(C)(C)C3)cc1`: the Potency was 10.3 µM (active).

Take `NS(=O)(=O)c1cc2c(cc1Cl)NC(c1ccccc1OCC(=O)O)NS2(=O)=O` (configuration not stated): the result was inactive and the cell number change is -10.4%.

For `COc1ccc(-c2csc(NC(=O)c3cccc(N4C(=O)CCC4=O)c3)n2)cc1OC`, the “lipid storage change, negative = inhibition” value was -8.17% (inactive) and the cell number change was 19.9%.

Regarding `COc1cc2ccccc2cc1C(=O)NC(=S)Nc1cc(C(=O)O)ccc1C`, the “lipid storage change, negative = inhibition” value was -1.68% (inactive) and the cell number change turned out to be -26.2%.

For the compound `O=C(NCCS(=O)(=O)N1CCN(c2ccccc2)CC1)C1CC(=O)N(c2ccc(F)cc2)C1` (configuration not stated), the compound was classed as inactive and the cell number change is -3.13%.

For `O=S(=O)(c1ccc2ccccc2c1)N1CCCCCC1`, the “lipid storage change, negative = inhibition” value was -25% (inactive) and the cell number change is 0.283%.

Take `CCCCn1c(N)c(N(CC)C(=O)c2ccccc2F)c(=O)[nH]c1=O`: the Potency is 8.2 µM (active) and the cell number change was 6.41%.

Turning to `O=C(Nc1ccccc1[N+](=O)[O-])C1(c2ccccc2)CCOCC1`, the compound was called inactive and the cell number change came out at -9.86%.

Consider `CCN1CCN(c2cc(C)nc(-c3ccccc3O)n2)CC1`, for which the “lipid storage change, negative = inhibition” value was 8.28% (inactive) and the cell number change was 0.893%.

Consider `CC(C)(C)N(Cc1ccccc1)C(=O)COC(=O)CNS(=O)(=O)c1ccc2ccccc2c1`, for which the “lipid storage change, negative = inhibition” value is 4.49% (inactive) and the cell number change is -5.96%.

`C=CCN1C(=O)C(C(C)CC)NC1=S` (configuration not stated): the Potency was 7.31 µM (active) and the cell number change was -18.2%.

`CCN1C(=O)c2cccc3c(Cl)ccc1c23`: the “lipid storage change, negative = inhibition” value was 17.8% (inactive) and the cell number change came out at -17.2%.

Take `C/C(=N\Nc1ccc([N+](=O)[O-])cc1)c1ccc2c(c1)OCO2`: the “lipid storage change, negative = inhibition” value is -8.87% (inactive) and the cell number change is -16.9%.

Regarding `COc1cc(C(=O)NCCOc2cc(C)cc(C)c2)cc(OC)c1OC`, the “lipid storage change, negative = inhibition” value was 0.714% (inactive) and the cell number change is 3%.

As to `Nc1c(N(CCC2=CCCCC2)C(=O)C2CC2)c(=O)[nH]c(=O)n1Cc1ccccc1`, the “lipid storage change, negative = inhibition” value was -4.29% (inactive) and the cell number change came to 10.2%.

For `COCc1nnc(NS(=O)(=O)c2ccc([N+](=O)[O-])cc2)s1`, the Potency was 25.9 µM (active) and the cell number change was 7.28%.

Consider `O=C1c2cccc3c(N4CCCCC4)ccc(c23)C(=O)N1c1ccccn1`, for which the “lipid storage change, negative = inhibition” value is 22% (inactive) and the cell number change was 12.6%.

As to `O=C1C=C(N2CCOCC2)c2ccccc2C1=O`, the Potency was 4.11 µM (active) and the cell number change is -6.93%.

Regarding `CCOC(=O)C1CCN(C(c2cccc(F)c2)c2sc3nc(C)nn3c2O)CC1` (configuration not stated), the compound was classed as inactive and the cell number change is 9.03%.

`COc1ccc(NC(=O)C2CSC(C)(C)N2C=O)cc1` (configuration not stated): the “lipid storage change, negative = inhibition” value was 0.386% (inactive) and the cell number change came out at 7.51%.

Take `COc1cccc(/C=C2\SC(=S)N(c3cccnc3)C2=O)c1OC`: the “lipid storage change, negative = inhibition” value is 8.18% (inactive) and the cell number change is 12.9%.

Regarding `Cc1ccccc1-c1nc2sc3c(c2c(=O)o1)CCC3`, the “lipid storage change, negative = inhibition” value is 2.37% (inactive) and the cell number change came to 4.59%.

With `CCc1ccc2[nH]c(=O)c(CN(CCN(CC)CC)C(=O)Nc3ccccc3OC)cc2c1`, the compound was called inactive and the cell number change came to 22.1%.

Take `Cc1cc(NC(=O)CN2C(=O)NC3(CCC(C)CC3)C2=O)no1` (configuration not stated): the “lipid storage change, negative = inhibition” value is 2.19% (inactive) and the cell number change was 5.62%.

For the compound `CCOc1ccccc1NC(=O)C1CCCN(S(=O)(=O)c2cccc3nsnc23)C1` (configuration not stated), the “lipid storage change, negative = inhibition” value is 20.9% (inactive) and the cell number change is -15.5%.

As for `Cc1ccc(S(=O)(=O)c2cc3c(=O)n4cccc(C)c4nc3n(CC3CCCO3)c2=N)cc1C` (configuration not stated), the “lipid storage change, negative = inhibition” value was 13.5% (inactive) and the cell number change was determined as 7.15%.

Take `Cc1cc(C)n2ncc(C(=O)O)c2n1`: the “lipid storage change, negative = inhibition” value is 16.6% (inactive) and the cell number change was 12.3%.
